Screening data (PubChem)
Cy5 interf NS3h – Cy5 fluorescence quenchers or enhancers, artefact control for HCV NS3 helicase inhibitor project, biochemical, ChemBridge library, Cy5 readout | 6% of 16,000 active | Cy5-dT15 DNA with NS3h, fluorescence interference; actives lie on both sides; signal over control mean, under 1 quenches | AID 720488, 2013 | fluorescence interference ratio at 100 µM;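 active means compound fluorescence over control fluorescence at most 0.8, a quencher, or at least a set upper limit, an enhancer; inactive means ratio between 0.8 and the set upper limit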
NS3h inh CB – HCV NS3 helicase inhibitors, primary screen, biochemical, fluorescence polarization, ChemBridge library; Hepatitis C virus NS3 helicase; NS3h Cy5-dT15 DNA binding; inhibition, % at 100 µM; 1.6% of 16,000 active; AID 687043, 2013;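 active means inhibition above the average over every tested compound plus 3 SD, cut at about 40% in these data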
* marks the source's active call; other numbers are inactive results. The list is not random: actives were taken first. Their share in the collection is about 6.8%.

SMILES	Cy5 interf NS3h	NS3h inh CB
O=C(/C=C/c1ccc(-c2ccc(Cl)cc2)o1)c1ccc([N+](=O)[O-])cc1	1	10
O=C(O)CN1C(=O)/C(=C/c2ccccc2OCc2ccc([N+](=O)[O-])cc2)SC1=S	1.1	24
CC(C)C(=O)Nc1ccc(-c2cnc(-c3ccc(NC(=O)C(C)C)cc3)nc2)cc1	0.99	8
CCc1c(C#N)c(N)nc(SCC(=O)c2ccc(-c3ccccc3)cc2)c1C#N	1	3
CN(C)/C(=N\OC(=O)c1ccc([N+](=O)[O-])cc1)c1nonc1N	0.67*	19
O=C(NCCCN1CCOCC1)/C(=C/c1ccc(-c2ccc(Br)cc2)o1)NC(=O)c1ccccc1	0.91	12
Cc1ccc(S(=O)(=O)OCP(=O)(c2ccccc2)c2ccccc2)cc1	0.77*	9
CN1CCN(c2ccc([N+](=O)[O-])c(NCc3ccc(Cl)cc3)c2)CC1	0.96	15
Cc1c(Cl)c(C(F)(F)F)nn1CC(=O)Nc1ccccc1C(F)(F)F	1	2
CC(=O)c1ccc(N2CCN(S(=O)(=O)c3ccccc3)CC2)c(F)c1	0.79*	9
COC(=O)c1cc(-c2ccc(/C=C(\C#N)C(=O)Nc3ccccc3)o2)ccc1Cl	1	-2
COc1ccc(OC)c(NC(=O)COc2ccc(Br)cc2C)c1	1	-4
O=C1/C(=C/c2ccc(O)cc2)NC(=S)N1c1ccccc1	1	6
c1ccc(OCc2nc(-c3cccnc3)no2)cc1	1	5
Cc1c(OCC(=O)c2ccccc2)ccc2c1oc(=O)c1ccccc12	0.98	14
CCOc1ccc2nc(SCc3ccc(Cl)cc3)nc(C)c2c1	0.94	-4
CCC1=NN2C(=N)/C(=C/c3ccc(-c4ccc([N+](=O)[O-])cc4OC)o3)C(=O)N=C2S1	1.2*	9
CCOc1ccccc1NC(=O)c1ccc(C)c([N+](=O)[O-])c1	0.75*	18
Cc1cccc(/C=N\NC(=O)/C(=C\c2ccc3c(c2)OCO3)NC(=O)c2ccccc2)c1O	1.1	13
CC(=O)Nc1ccc(NC(=O)c2ccc(C(F)(F)F)cc2)cc1	0.76*	12
Cc1c(NC(=S)NC(=O)c2ccc(Cl)cc2)cccc1-c1nc2ncccc2o1	1.1	-12
CC(C)(C)c1ccc(OCC(=O)Nc2cccc(C(=O)Nc3nccs3)c2)cc1	0.8*	-6
Clc1ccccc1Cc1noc(-c2ccccc2Cl)n1	0.92	2
COc1ccccc1NC(=O)CN(c1ccc(C)cc1)S(=O)(=O)c1ccc(SC)cc1	0.69*	20
Cc1ccc(C(O)=C2C(=O)C(=O)N(c3nccs3)C2c2cccc(Br)c2)cc1 (configuration not stated)	0.87	6
SMILES	Cy5 interf NS3h	NS3h inh CB
COC(=O)c1ccccc1NS(=O)(=O)c1cccs1	1	2
O=C(c1cc(N2CCCCC2)c(F)cc1[N+](=O)[O-])N1CCCCC1	0.95	-6
Cc1ccc(NC(=O)C2C3CC/C=C\CCC32)cc1 (configuration not stated)	1	2
COc1ccc(C2CC(C(F)(F)F)n3ncc(C(=O)O)c3N2)cc1OC (configuration not stated)	1	-10
O=C(CSc1nc2ccc([N+](=O)[O-])cc2[nH]1)Nc1ccc2c(c1)OCO2	0.6*	12
CCOc1ccc(NC(=O)/C=C/c2ccc(OC)c(Br)c2)cc1	1.1	8
O=C1NN=C2C3CCC4CC12CC1(C3)C(=O)NN=C41	0.74*	6
O=C(Oc1cccc(C(=S)N2CCOCC2)c1)c1ccc([N+](=O)[O-])cc1	0.66*	20
Cc1ccc(C2CC(C(F)(F)F)n3nc(C(=O)Nc4ccc(C(C)O)cc4)cc3N2)cc1 (configuration not stated)	0.64*	8
COc1cc(C2Nc3ccccc3C(=O)N2c2ccc(Cl)cc2)ccc1O (configuration not stated)	0.96	12
Cc1ccc(NCCC(=O)c2cccc([N+](=O)[O-])c2)cc1Cl	1	9
CCN(CC)CCCNC(=O)c1ccc(Cl)cc1	0.67*	6
Cc1ccc(C2CC(C(F)(F)F)n3ncc(C(=O)N4CCSCC4)c3N2)cc1 (configuration not stated)	0.49*	15
Nc1ccc(C(=O)Nc2cccc(O)c2)cc1	1.1	1
CC(C)(C)c1ccc(C(CC(=O)c2ccc(Br)cc2)S(=O)(=O)c2ccccc2)cc1 (configuration not stated)	0.54*	18
O=C(Nc1ccc2oc(-c3cccc4c(Br)cccc34)nc2c1)c1ccco1	1.1	-22
COc1ccc(OC)c(C2CC(O)(c3ccccc3OC)C(C)C(c3cc(OC)ccc3OC)N2)c1 (configuration not stated)	0.96	-16
O=C(CN(c1cccc(Br)c1)S(=O)(=O)c1ccccc1)Nc1cccc2ccccc12	1	10
O=C1NC(=S)N/C1=C\c1ccccc1	1.2*	16
CC1=NN(c2ccc(S(N)(=O)=O)cc2)C(=O)/C1=C\c1ccc(C(C)C)cc1	0.94	7
